Among the data in the supplement of paper PMC10849652 are log2 fold change values, retold here.

The full data set covers some 7,900 targets. This sample favours those with a hit. About 0.6% of all pairs of compound and target were hits.

Sequence of UniProt Q9UG56 (Q9UG56 whole entry, looked up): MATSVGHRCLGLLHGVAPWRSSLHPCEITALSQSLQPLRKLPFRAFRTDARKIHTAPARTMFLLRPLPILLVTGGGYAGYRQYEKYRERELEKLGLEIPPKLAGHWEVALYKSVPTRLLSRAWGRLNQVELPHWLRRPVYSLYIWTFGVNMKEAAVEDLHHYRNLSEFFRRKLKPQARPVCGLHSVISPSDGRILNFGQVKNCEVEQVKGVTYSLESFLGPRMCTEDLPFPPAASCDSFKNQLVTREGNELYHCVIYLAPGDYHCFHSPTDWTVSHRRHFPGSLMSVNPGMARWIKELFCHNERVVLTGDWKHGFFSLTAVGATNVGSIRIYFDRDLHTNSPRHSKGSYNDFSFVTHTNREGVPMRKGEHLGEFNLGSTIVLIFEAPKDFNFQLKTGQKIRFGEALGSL
Sequence of UniProt Q16822 (Q16822 whole entry, looked up): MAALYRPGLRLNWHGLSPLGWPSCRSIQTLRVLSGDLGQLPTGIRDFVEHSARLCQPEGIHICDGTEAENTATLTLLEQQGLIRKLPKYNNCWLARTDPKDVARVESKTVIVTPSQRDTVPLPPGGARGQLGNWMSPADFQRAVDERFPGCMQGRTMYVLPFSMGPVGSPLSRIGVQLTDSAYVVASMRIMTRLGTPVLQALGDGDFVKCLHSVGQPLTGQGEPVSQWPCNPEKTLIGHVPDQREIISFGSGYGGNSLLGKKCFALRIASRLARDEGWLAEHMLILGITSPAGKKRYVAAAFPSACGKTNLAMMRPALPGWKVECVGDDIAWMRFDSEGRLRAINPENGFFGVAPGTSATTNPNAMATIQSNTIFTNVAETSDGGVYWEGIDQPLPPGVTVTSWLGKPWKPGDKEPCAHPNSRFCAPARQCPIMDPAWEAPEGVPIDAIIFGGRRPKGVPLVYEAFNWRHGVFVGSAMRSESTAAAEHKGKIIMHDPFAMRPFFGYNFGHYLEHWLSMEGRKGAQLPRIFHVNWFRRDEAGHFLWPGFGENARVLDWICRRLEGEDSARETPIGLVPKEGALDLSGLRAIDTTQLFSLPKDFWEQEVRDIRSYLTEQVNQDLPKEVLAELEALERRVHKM
Sequence of UniProt Q99541 (Q99541 whole entry, looked up): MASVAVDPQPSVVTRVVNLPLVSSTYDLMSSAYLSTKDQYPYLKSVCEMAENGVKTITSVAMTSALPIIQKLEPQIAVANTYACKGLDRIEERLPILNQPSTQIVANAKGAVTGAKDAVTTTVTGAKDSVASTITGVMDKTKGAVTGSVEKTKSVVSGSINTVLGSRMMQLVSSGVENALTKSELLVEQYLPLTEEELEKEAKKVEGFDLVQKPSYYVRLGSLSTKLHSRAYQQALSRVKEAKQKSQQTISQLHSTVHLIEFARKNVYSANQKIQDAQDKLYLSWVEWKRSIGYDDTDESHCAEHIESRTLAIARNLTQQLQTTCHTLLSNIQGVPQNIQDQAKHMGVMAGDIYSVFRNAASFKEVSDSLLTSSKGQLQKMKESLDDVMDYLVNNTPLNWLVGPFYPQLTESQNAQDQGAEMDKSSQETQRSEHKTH
Sequence of UniProt Q9Y2Y1 (Q9Y2Y1 whole entry, looked up): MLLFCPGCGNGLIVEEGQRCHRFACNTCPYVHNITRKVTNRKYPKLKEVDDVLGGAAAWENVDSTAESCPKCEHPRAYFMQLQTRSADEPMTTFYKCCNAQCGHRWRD
Sequence of UniProt P53609 (P53609 whole entry, looked up): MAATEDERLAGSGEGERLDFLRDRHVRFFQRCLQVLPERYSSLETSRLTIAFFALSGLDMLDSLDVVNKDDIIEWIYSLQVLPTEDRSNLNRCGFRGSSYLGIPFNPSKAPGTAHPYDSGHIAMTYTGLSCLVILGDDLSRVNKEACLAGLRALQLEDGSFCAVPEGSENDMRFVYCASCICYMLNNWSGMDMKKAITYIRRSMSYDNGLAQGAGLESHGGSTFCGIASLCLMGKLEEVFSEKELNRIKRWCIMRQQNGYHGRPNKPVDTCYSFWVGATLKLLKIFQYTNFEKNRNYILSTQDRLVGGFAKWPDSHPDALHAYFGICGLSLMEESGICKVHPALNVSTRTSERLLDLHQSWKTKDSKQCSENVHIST
Sequence of UniProt Q86T03 (Q86T03 whole entry, looked up): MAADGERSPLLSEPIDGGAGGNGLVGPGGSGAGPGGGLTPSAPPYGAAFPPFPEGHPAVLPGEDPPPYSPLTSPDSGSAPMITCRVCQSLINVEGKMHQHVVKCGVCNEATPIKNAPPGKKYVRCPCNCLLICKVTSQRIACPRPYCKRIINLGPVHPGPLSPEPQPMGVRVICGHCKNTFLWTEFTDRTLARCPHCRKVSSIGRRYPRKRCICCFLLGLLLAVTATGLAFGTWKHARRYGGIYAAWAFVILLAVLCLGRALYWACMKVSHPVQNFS
Sequence of UniProt P14618 (P14618 whole entry, looked up): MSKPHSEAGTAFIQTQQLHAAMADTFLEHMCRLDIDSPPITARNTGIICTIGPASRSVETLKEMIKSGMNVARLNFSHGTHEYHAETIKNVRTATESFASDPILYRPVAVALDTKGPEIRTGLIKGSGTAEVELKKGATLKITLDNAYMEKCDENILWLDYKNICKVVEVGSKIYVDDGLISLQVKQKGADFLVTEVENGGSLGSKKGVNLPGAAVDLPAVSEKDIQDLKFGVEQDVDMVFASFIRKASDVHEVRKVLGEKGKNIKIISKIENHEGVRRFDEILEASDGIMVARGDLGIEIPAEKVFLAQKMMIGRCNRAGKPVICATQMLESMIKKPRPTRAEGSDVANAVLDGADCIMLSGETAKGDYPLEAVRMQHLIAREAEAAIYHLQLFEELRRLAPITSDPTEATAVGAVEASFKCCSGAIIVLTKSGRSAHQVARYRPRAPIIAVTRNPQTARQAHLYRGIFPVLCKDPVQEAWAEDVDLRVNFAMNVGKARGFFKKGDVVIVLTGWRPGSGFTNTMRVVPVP
Sequence of UniProt P0CAP2 (P0CAP2 whole entry, looked up): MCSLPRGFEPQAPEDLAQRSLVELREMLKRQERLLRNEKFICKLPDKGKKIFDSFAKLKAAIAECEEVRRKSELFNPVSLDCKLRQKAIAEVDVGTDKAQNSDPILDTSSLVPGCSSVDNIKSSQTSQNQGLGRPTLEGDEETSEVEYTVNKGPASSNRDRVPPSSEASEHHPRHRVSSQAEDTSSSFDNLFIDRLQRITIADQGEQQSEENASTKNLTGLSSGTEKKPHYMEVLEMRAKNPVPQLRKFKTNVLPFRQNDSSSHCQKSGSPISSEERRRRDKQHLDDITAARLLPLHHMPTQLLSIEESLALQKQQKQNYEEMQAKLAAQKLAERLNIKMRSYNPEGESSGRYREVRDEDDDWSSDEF
Sequence of UniProt Q15365 (Q15365 whole entry, looked up): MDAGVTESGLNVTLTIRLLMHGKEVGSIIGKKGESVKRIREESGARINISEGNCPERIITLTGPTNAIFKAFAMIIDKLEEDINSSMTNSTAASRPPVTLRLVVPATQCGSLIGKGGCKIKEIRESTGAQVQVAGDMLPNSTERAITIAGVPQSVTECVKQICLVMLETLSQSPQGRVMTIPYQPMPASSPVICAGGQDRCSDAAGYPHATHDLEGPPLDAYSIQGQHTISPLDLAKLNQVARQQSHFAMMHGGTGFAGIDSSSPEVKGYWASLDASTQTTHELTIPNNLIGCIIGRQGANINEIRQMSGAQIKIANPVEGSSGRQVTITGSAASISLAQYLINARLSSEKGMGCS
Sequence of UniProt P49642 (P49642 whole entry, looked up): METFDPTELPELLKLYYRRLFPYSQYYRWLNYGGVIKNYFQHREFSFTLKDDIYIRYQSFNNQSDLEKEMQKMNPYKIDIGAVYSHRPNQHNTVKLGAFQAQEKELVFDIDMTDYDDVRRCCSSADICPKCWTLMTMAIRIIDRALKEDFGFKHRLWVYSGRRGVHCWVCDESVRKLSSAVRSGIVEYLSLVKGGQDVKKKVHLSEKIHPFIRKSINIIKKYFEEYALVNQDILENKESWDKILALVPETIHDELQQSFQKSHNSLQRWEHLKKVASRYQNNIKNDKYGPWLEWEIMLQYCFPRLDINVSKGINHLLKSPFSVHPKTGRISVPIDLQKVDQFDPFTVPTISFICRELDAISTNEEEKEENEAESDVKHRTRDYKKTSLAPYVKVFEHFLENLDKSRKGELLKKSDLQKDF
Sequence of UniProt Q9Y5Y5 (Q9Y5Y5 whole entry, looked up): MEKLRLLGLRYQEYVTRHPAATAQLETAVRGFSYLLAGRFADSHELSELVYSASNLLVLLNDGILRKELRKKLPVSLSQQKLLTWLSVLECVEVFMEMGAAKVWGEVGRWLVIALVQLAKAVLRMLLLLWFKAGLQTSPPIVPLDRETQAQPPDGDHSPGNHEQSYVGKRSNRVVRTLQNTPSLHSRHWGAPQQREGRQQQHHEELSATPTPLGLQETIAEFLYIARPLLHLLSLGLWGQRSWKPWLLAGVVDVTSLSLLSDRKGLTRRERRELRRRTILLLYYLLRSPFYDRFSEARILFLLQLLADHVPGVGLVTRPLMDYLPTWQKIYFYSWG
Sequence of UniProt O95453 (O95453 whole entry, looked up): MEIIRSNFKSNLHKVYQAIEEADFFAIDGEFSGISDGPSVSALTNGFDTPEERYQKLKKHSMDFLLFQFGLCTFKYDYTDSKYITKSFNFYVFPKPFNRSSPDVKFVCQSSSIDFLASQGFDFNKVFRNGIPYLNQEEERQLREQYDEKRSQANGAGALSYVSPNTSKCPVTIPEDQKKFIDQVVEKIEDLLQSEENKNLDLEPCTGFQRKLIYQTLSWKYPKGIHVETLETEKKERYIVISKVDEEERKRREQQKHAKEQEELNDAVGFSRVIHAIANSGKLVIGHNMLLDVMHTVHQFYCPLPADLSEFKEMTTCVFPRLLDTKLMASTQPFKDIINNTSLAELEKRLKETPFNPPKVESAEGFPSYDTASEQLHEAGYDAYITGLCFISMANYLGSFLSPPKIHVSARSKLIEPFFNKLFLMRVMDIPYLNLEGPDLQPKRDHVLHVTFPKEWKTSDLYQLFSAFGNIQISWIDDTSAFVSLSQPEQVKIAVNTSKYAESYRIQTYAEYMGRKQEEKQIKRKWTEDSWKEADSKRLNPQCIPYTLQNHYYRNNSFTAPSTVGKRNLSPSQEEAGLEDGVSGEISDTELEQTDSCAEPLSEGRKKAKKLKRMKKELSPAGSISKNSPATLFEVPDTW

Compound in the assay: CNC(=O)c1ccc(Nc2ncc(C(F)(F)F)c(NCc3nccnc3N(C)S(C)(=O)=O)n2)cc1 [defactinib]
In words: log2 fold change, soluble protein after heating vs DMSO (PISA); higher = thermal stabilisation; K562 cells, 10 uM, 30 min; active = over 0.2 and 3.5 SD of the protein, either way, in both replicates (recomputed). In outline: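 K562 cells at 2×10^6 cells/mL were treated with 10 μM compound for 30 min. Aliquots were heated for 3 min across 48°C-58°C, pooled, and extracted in PBS with 0.5% NP-40 at 4°C; soluble protein was the supernatant after 21,000xg for 90 min. Soluble protein was quantified by TMTpro 16plex LC-MS/MS with channel sums equalised, and reported as log2 fold change in thermal stability against DMSO controls, with values from duplicates.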
Consider PYGB (UniProt P11216), for which the log2 fold change was -0.091 (inactive).
The figure for PLCB3 (UniProt Q01970) is -0.074 (inactive).
The figure for POLR2M (UniProt P0CAP2) is 0.041 (inactive); for PEX16 isoform 2 (UniProt Q9Y5Y5) it is -0.106 (inactive).
Take PTPA (UniProt A6PVN8): the log2 fold change is -0.045 (inactive).
The figure for PARN (UniProt O95453) is -0.141 (inactive); for PKM (UniProt P14618) it is -0.01 (inactive); for PRIM1 (UniProt P49642) it is -0.107 (inactive).
Consider PCK2 (UniProt Q16822), for which the log2 fold change was -0.048 (inactive).
Regarding POLR2G (UniProt P62487), the log2 fold change was 0.154 (inactive).
With PTDSS1 (UniProt P48651), the log2 fold change was 0.13 (inactive).
With PHKA2 (UniProt P46019), the log2 fold change is 0.012 (inactive).
The figure for PISD (UniProt Q9UG56) is -0.054 (inactive); for PIP4P1 isoform 2 (UniProt Q86T03) it is 0.039 (inactive); for PGGT1B (UniProt P53609) it is 0.001 (inactive).
The figure for PCLAF (UniProt Q15004) is 0.076 (inactive).
Regarding POLR3K (UniProt Q9Y2Y1), the log2 fold change was -0.086 (inactive).
The figure for POLR2K (UniProt P53803) is 0.034 (inactive); for PCBP1 (UniProt Q15365) it is -0.151 (inactive).
Take PCNT (UniProt O95613): the log2 fold change is 0.154 (inactive).
PTGR2 (UniProt Q8N8N7): the log2 fold change is -0.025 (inactive).
For the target PLIN2 (UniProt Q99541), the log2 fold change is -0.006 (inactive).
The figure for PDCD6 (UniProt O75340) is -0.017 (inactive).
